Here are results for eight compounds from PubChem BioAssay (Tox21).

Experiment [1] in a line: cAMP Responsive Elements (CRE) small molecule antagonists, cell-based qHTS assay: qHTS cell viability counter screen (AID 2060913). Further: nearly all actives have a fitted effect of over 40% in size. A digest of the protocol: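 CRE-bla HEK293T cells were seeded in assay medium with 10% dialyzed FBS, incubated 18 hrs at 37 C, then exposed to compounds plus 0.25 uM final NKH477 for 3 hrs. Viability was read by CellTiter-Glo luminescence after 30 min, in the same wells.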
A general note: Quantitative high-throughput screening tests each substance at several concentrations.

Experiment [2] can be described thus: cAMP Responsive Elements (CRE) small molecule agonists, cell-based qHTS assay: qHTS cell viability counter screen (AID 2060914). Further: nearly all actives have a fitted effect of over 50% in size. A digest of the protocol: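 HEK 293T CRE-bla; DMEM + 10% dialyzed FBS, 25 mM HEPES; 18 h pre-incubation; compound 3 h, 37 °C/5% CO2; CellTiter-Glo added after reporter read; luminescence after 30 min RT.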

Records with an inconclusive call do not appear. Values without a mark were called inactive. Active and inactive are the calls of the source. The call rests on the fitted dose curve; in most records, active means well fitted cell-killing curve with a large enough effect in the repeat runs; inconclusive means weak or mixed curves, or effect the other way; inactive means flat fitted curve, though single readings scatter.
On the % scale 0 is the no-effect control and ±100 the full control effect.

On to `Nc1cc(Cl)c(O)c(Cl)c1`, for which the Potency entry in experiment [1] and in experiment [2] was “inactive” in each case.

Regarding `CC(C)(C(=O)O)c1ccc(C(O)CCCN2CCC(C(O)(c3ccccc3)c3ccccc3)CC2)cc1` (stereo unspecified), the Potency result in experiment [1] and in experiment [2] was “inactive” throughout.

Consider `C=C1C(=C/C=C2\CCC[C@]3(C)[C@@H]([C@H](C)/C=C/[C@@H](O)C4CC4)CC[C@@H]23)C[C@@H](O)C[C@@H]1O`, for which the Potency result in experiment [1] and in experiment [2] was “inactive” throughout.

Consider `CCCCc1ccc2nc(NC(=O)OC)[nH]c2c1`, for which the Potency result in experiment [1] and in experiment [2] was “inactive” in each case.

On to `O=C(OCCOCCOC(=O)c1ccccc1)c1ccccc1`, for which the Potency entry in experiment [1] and in experiment [2] was “inactive” each time.

Take `Nc1ccc(Cl)c(N)c1`: the Potency result in experiment [1] and in experiment [2] was “inactive” in each case.

In the case of `CC(C)C[C@@H](N)C(=O)O`, in experiment [1], the viability change, negative = cytotoxic was 3.57% [at 18.9 µM]. In addition, the activity change, negative = cytotoxicity in experiment [2] is -6.51% [at 18.9 µM].

Regarding `COc1cc(C=O)ccc1O`, the Potency entry in experiment [1] and in experiment [2] was “inactive” in each case.
